SMILES strings stand for the structures. The campaign covered roughly 330,000 compounds. About 1,900 (0.58%) were called active. Roughly 4% stayed inconclusive and do not appear here. A selection follows. Entries with a potency or affinity are not part of this list. A number with no mark means an inactive call. No stated cut-off is given here; in the data, inconclusive means inhibition above about 70% without an active follow-up result; inactive means below that.

The nature of the experiment: M. tuberculosis growth inhibition, HTS (AID 449762).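 Further: bacterial growth assessed after seven days of incubation.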 The settings on record: M. tuberculosis H37Rv growth inhibition, 7H9 media; at 25 µM; stronger effect = higher value.
With `CC(C)CCN1CC(=O)N2[C@@H](Cc3c([nH]c4ccccc34)C2(C)C)C1=O`, the inhibition (commonly the drop in the measured response relative to a control, in per cent) was 1.66%. Turning to `Cc1ccc(Oc2nc(-c3cccnc3)nc3ccccc23)c([N+](=O)[O-])n1`, the inhibition was 3.26%. Take `c1ccc(Oc2nc(-c3cccnc3)nc3ccccc23)cc1`: the inhibition is 13.2%. As for `CCC(C)N1CCN(C(=O)Cc2ccccc2)CC1` (stereo not given), the figure is 4.3%; as for `Cc1cc(=O)oc2cc(OCC(=O)N3CCN(C(C)c4ccccc4)CC3)c(Cl)cc12` (stereo not given), -5.58%; as for `Cc1ccc(NC(=O)CN(C)C(=O)c2cccc(S(=O)(=O)NCc3ccccc3)c2)cc1`, 2.27%. In the case of `O=C(NCCc1ccccc1)c1ccc(CS(=O)Cc2ccc(Cl)cc2)o1` (stereo not given), the inhibition is 3.87%. As for `CCOc1ccc(CCNC(=O)c2ccc(CS(=O)Cc3ccc(Cl)cc3)o2)cc1` (stereo not given), the figure is -1.24%. With `CCCn1c(N)cc(=O)n(CCC)c1=O`, the inhibition is 8.69%. With `Clc1ccccc1CN1CCN(c2ccccc2Cl)CC1`, the inhibition is -2.43%. For `c1coc(CNc2c3c(nc4ncnn24)CCCC3)c1`, the inhibition was -6.82%. Consider `CN(C)CCCNc1c2c(nc3cc(-c4cccc(F)c4)nn13)CCC2`, for which the inhibition was 1.49%. Consider `Clc1cccc(-c2cc3nc4c(c(N5CCOCC5)n3n2)CCCC4)c1`, for which the inhibition is 58.9%. As for `COc1cccc(-c2cc3nc4c(c(N5CCC6(CC5)OCCO6)n3n2)CCCC4)c1`, the inhibition is 12.8%. As to `C(=NCCCN1CCOCC1)c1ccc2c(c1)OCO2`, the inhibition is -12.4%. Regarding `COc1cc(NC(=O)C23CC4CC(C2)CC(n2nnc(C)n2)(C4)C3)c(OC)cc1Cl`, the inhibition was 2.98%. As to `COc1cc2cc(C(c3nnnn3C3CCCC3)N3CCc4ccccc43)c(=O)[nH]c2cc1OC` (stereo not given), the inhibition was 0.64%. Under `CCC(C)(C)n1nnnc1C(c1cc2cc(OC)ccc2[nH]c1=O)N1CCc2ccccc21` (stereo not given) stands 64.6%; under `COc1ccc(CN2CCCC(C(=O)c3ccc(Cl)cc3)C2)cc1Cn1cccn1` (stereo not given), -5.07%; under `COc1ccc(CN2CCCC(C(=O)c3cccc(OC(C)C)c3)C2)cc1Cn1cccn1` (stereo not given), -6.67%.

Take `CCCNC1=C(C)C(=O)C2=C(C1=O)C(COC(N)=O)[C@]1(OC)C3NC3CN21` (stereo not given in full): the inhibition is -1.51%. As for `COC12C(COC(N)=O)C3=C(C(=O)C(C)=C(N)C3=O)N1CC1C2N1C` (stereo not given), the figure is 100%; as for `CC(=O)N1CCN(c2ccc(NC(=S)NC(=O)/C=C/c3ccccc3)cc2)CC1`, 1.44%; as for `Cn1c(/C=N/O)nc2ccccc21`, -1.93%. As for `CCOC(=O)c1ccccc1N=Cc1c(O)c2ccccc2oc1=O`, the figure is 5.1%. Regarding `COC(=O)c1cc(N=Cc2c(O)c3ccccc3oc2=O)cc(C(=O)OC)c1`, the inhibition was -16.3%. As for `CCOC(=O)c1ccc(N=Cc2nc(-c3ccccc3)oc2OC(C)=O)cc1`, the figure is 39.2%; as for `COc1ccc(C(O)c2ncc(C(F)(F)F)cc2Cl)cc1` (stereo not given), 12.8%. As for `Cc1cc(C(=O)N/N=C2\CC(=O)CC(C)(C)C2)c2ccccc2n1`, the inhibition was 5.98%.

Turning to `COCCn1c(NCc2ccc(C)cc2)nc2c1c(=O)[nH]c(=O)n2C`, the inhibition was 2.2%. `COc1cccc(NC(=O)C2CCCO2)c1` (stereo not given): the inhibition was 0.33%. As to `CC(C)CC1Nc2ccc(C(=O)NCCCN3CCOCC3)cc2NC1=O` (stereo not given), the inhibition is 7.57%.

As for `N#Cc1c(-c2ccc(Cl)cc2)ccn2nc(CCC(=O)O)nc12`, the inhibition was 0.53%.

`CCc1nc2c(C#N)c(-c3ccc(Cl)cc3)ccn2n1`: the inhibition is -11.1%.

For the compound `O=C(COC(=O)CNC(=O)c1cccc(OC(F)F)c1)NCc1ccc2c(c1)OCO2`, the inhibition was 7.07%.

In the case of `Cc1ccc(NC(=O)c2cccc(-n3cnnn3)c2)cc1Cl`, the inhibition is 4.03%. Under `CCN1CC(CN(C)Cc2nc(Cc3ccccc3)no2)CC1=O` (stereo not given) stands 3.14%.

With `O=C1c2ccccc2S(=O)(=O)c2cc(C(=O)N3CCN(c4ccc(Cl)cn4)CC3)ccc21`, the inhibition is 14%. With `O=C1c2ccccc2S(=O)(=O)c2cc(C(=O)N3CCN(c4ccccc4)CC3)ccc21`, the inhibition was 4.82%.

For `O=C(OCC(=O)N1CCCc2ccccc21)c1cccnc1Cl`, the inhibition was 0.07%.

As for `COC(=O)N/N=C/c1ccccc1Cl`, the inhibition is -1.15%. With `COC(=O)N/N=C/c1ccccc1`, the inhibition was -2.71%. As for `COc1ccc(NC(=O)CSc2ccccc2)cc1S(=O)(=O)N1CCOCC1`, the figure is 9.25%; as for `CC(Nc1cc(N2CCN(C(=O)C(C)(C)C)CC2)ccc1[N+](=O)[O-])c1ccccc1` (stereo not given), 6.58%; as for `CCCCc1nnc(NC(=O)c2ccc(N3CCCC3=O)cc2)s1`, 0.88%.

`CCOc1ccc(Nc2cc(C)nc(N3CCOCC3)n2)cc1`: the inhibition was -6.87%.

Take `Cc1cc(NCCO)nc(-n2nc(C)cc2C)n1`: the inhibition is 1.56%.

On to `Cc1occc1C(=O)Nc1nnc(C(F)(F)F)s1`, for which the inhibition is -11.4%. In the case of `C(#Cc1ccc2c(c1)COc1c3ccccc3nn1-2)c1ccccc1`, the inhibition is -2.59%. Consider `C#Cc1ccc2c(c1)COc1c3ccccc3nn1-2`, for which the inhibition was 26.7%. For the compound `COc1ccc(C(CNC(=O)Nc2ccc(Cl)cc2)N2CCN(C)CC2)cc1` (stereo not given), the inhibition is 6.3%.

For `COc1cccc(NC(=O)[C@@H]2CCCN2C(=O)C2CCN(S(=O)(=O)c3ccc(C)cc3)CC2)c1`, the inhibition was -6.02%. Consider `CC(C)(C)Nc1nc(N2CCCC2)nc(N2CCCC2)n1`, for which the inhibition is 8.96%. As for `CCNc1nc(NC(C)(C)C)nc(N2CCCC2)n1`, the figure is 12.8%; as for `O=C(COc1ccccc1Br)c1ccc2c(c1)OCO2`, -8.06%; as for `CC/C(=N\NC(=S)Nc1cccc(C)c1)c1ccccc1`, 4.58%. As for `C/C(=N\NC(=S)Nc1cccc(C)c1)c1cc2ccccc2o1`, the inhibition was 67.2%.

For the compound `Cc1ccc2cc(C)c3nnc(SCC(=O)N4CCN(C(=O)c5ccco5)CC4)n3c2c1`, the inhibition was -3.44%. For the compound `COc1ccc(Cl)cc1NC(=O)CSc1nc(Nc2ccccc2)nc(N2CCOCC2)n1`, the inhibition is -3.97%. In the case of `O=C(CSc1nc(Nc2ccccc2)nc(N2CCOCC2)n1)Nc1ccccc1Cl`, the inhibition was -2.86%. As for `COc1ccccc1OCCNC(=O)C1CC(=O)N(Cc2ccc(C)cc2)C1` (stereo not given), the figure is -0.95%; as for `Cc1csc(SCC(=O)NC(=O)NCc2ccccc2)n1`, -2.35%; as for `O=C(NC(=S)Nc1ccc2oc(=O)ccc2c1)c1cccc(Cl)c1`, 5.43%. For the compound `CC(C)(C)N=C1NC(=NC(C)(C)C)c2ccccc21`, the inhibition is 1.58%.

On to `Cc1cccc(NC(=O)CCc2ccc(C)o2)c1`, for which the inhibition was -15.4%. Under `Cc1ccc(NC(=O)CCc2ccc(C)o2)cc1` stands 23.4%; under `CCOc1ccc(N(CC(=O)NC2CCCC2)C(=O)CCCC(=O)Nc2ccccn2)cc1`, -1.21%. As for `CCCNC(=O)c1cc2c3ccccc3n(C)c2s1`, the figure is -14.8%; as for `CCc1cc(C(=O)NNC(=O)CCN2CCN(c3ccccc3)CC2)sc1C`, -4.59%. On to `CCc1cc(C(=O)NCC2CCCO2)sc1C` (stereo not given), for which the inhibition was -1.92%.

In the case of `CC(=O)NNC(=O)c1cc2c3ccccc3n(C)c2s1`, the inhibition is -4.02%. Under `C/C(=N/NS(=O)(=O)c1ccc(Br)cc1)c1c[nH]c2ccccc12` stands 2.63%. Regarding `CCOc1ccc(CN2CCNC(=O)C2CC(=O)N(C)CC2CCOCC2)cc1` (stereo not given), the inhibition is 5.35%. Under `COc1cc(C(=O)NCC(=O)Nc2c(C)cccc2C)ccc1OCc1ccccc1` stands -1.77%; under `COc1ccc(C(=O)N2CCC(n3nccc3NC(=O)C3CC3)CC2)cc1F`, 0.61%. On to `COc1cc(/C=C2/C(=N)N3N=C(CC(=O)N4CCOCC4)SC3=NC2=O)ccc1OCc1ccccc1F`, for which the inhibition was 0.04%. With `Cc1ccc(S(=O)(=O)N(C)c2ccc(C(=O)N3CCC(C(N)=O)CC3)cc2)cc1`, the inhibition was -5.27%. Under `CCOC(=O)N1CCN(C(=S)NC(=O)c2cccc(OC)c2)CC1` stands -0.27%.

For the compound `O=C(O)CCCN1C(=O)c2cccc3cccc(c23)C1=O`, the inhibition is -5.41%. As to `CN(C)CCCN1C(=O)c2cccc3cccc(c23)C1=O`, the inhibition is -1.82%.

`O=C1CCCC/C1=C/Nc1ccc2c(c1)OCO2`: the inhibition was 59.1%. As for `O=C1/C(=C/Nc2cccc([N+](=O)[O-])c2)CCc2ccccc21`, the figure is 2.58%. As for `Cc1cccc(C(=O)NCCc2csc(C)n2)c1`, the figure is -0.44%; as for `CCCCC(CC)C(=O)N1CCN(C(=O)c2ccco2)CC1` (stereo not given), -4.92%.

On to `CCc1nc(Nc2ccccc2OC)c2oc3ccccc3c2n1`, for which the inhibition was 2.96%. Under `COc1ccc(C(=O)NCc2nnc(SCC(=O)c3ccc(F)cc3)n2C)cc1OC` stands -0.94%; under `CC(CCc1ccccc1)NC(=O)CN(C)Cc1ccc(F)cc1` (stereo not given), 0.05%. As for `CC(=O)N(C1=C(N)C(=O)c2ccccc2C1=O)c1ccccc1`, the figure is -1.88%; as for `CNC1=C(N(C(C)=O)c2ccc(Br)cc2)C(=O)c2ccccc2C1=O`, -2.3%; as for `CN(CC(=O)NCCc1ccc(F)cc1)Cc1ccccc1`, -0.22%.

Turning to `CC1CCCCC12NC(=O)N(CC(=O)OCc1ccc(Br)cc1)C2=O` (stereo not given), the inhibition was 5.76%. For the compound `CN(C)S(=O)(=O)c1ccc(C(=O)NNC(=O)C2COc3ccccc3O2)cc1` (stereo not given), the inhibition was 2.93%. As to `O=C(O)c1cc(N/N=C/c2ccc(OCc3ccccc3)cc2)ccc1Cl`, the inhibition was -0.4%.

On to `COc1ccc(C=NOCC(=O)OCC(=O)Nc2ccc(OC)cc2)cc1`, for which the inhibition is 4.42%. Under `CN(C(=O)CO/N=C/c1ccc(Cl)cc1)c1ccccc1` stands -0.18%.

(Values after PubChem BioAssay AID449762 (Southern Research Specialized Biocontainment Screening …, 2010).)
